Among the data in paper PMC12864922, “TDP-43 directly inhibits mRNA accumulation in neurites through modulation of mRNA stability” are binding signal values, retold here.

Whole data set: some 9,900 sequences, median “r (bound/input frequency ratio)” near 0.7, cut for the highest 2% near 6.5. What follows is part of a selection rich in the highest values, with near analogues and random picks from the rest.

B1: ENSMUSG00000061578.1484|Ksr2 (ssRNA)
RNA: GGGAGUUCUACAGUCCGACGAUCGCUUCGAUAUCCGCAUGCUAGGUGGAUGCAUAGGCAAGUAGAUGAAUGAAUAUGUGGGUAGAAGGGUGAGUGGGUGGAUGAAUGGAUGGAUAGGUUGGUAGGUUAAUGUAUUCGUGGAUGGGUGAAUGGAUGGAUGGAUAGAUAGAUGGGAAGGUGGAUGGACAGAUGGAUGGAUGGAUAGAUAGAUGGACAGGUGGUUGGUGGAUAAAUGAGUGAAUGAUUAUGUUGAUAGAUAUGUGGGUAGGCUGAAUGGGUGAAUGGAUAGAUCGAUGACUGGAUGCUCUUGCGGUCGCACUAGUGUGGAAUUCUCGGGUGUCAAGG
B2: ENSMUSG00000061578.1479|Ksr2 (ssRNA)
RNA: GGGAGUUCUACAGUCCGACGAUCGCUUCGAUAUCCGCAUGCUAUGAAUGAAUGGAUGAAUGGAUGGGUAGGUGGGUGGAUGCAUAGGCAAGUAGAUGAAUGAAUAUGUGGGUAGAAGGGUGAGUGGGUGGAUGAAUGGAUGGAUAGGUUGGUAGGUUAAUGUAUUCGUGGAUGGGUGAAUGGAUGGAUGGAUAGAUAGAUGGGAAGGUGGAUGGACAGAUGGAUGGAUGGAUAGAUAGAUGGACAGGUGGUUGGUGGAUAAAUGAGUGAAUGAUUAUGUUGAUAGAUAUGUGGGUAGGCUGAACUCUUGCGGUCGCACUAGUGUGGAAUUCUCGGGUGUCAAGG
B3: ENSMUSG00000061578.1486|Ksr2 (ssRNA)
RNA: GGGAGUUCUACAGUCCGACGAUCGCUUCGAUAUCCGCAUGCUAGGCAAGUAGAUGAAUGAAUAUGUGGGUAGAAGGGUGAGUGGGUGGAUGAAUGGAUGGAUAGGUUGGUAGGUUAAUGUAUUCGUGGAUGGGUGAAUGGAUGGAUGGAUAGAUAGAUGGGAAGGUGGAUGGACAGAUGGAUGGAUGGAUAGAUAGAUGGACAGGUGGUUGGUGGAUAAAUGAGUGAAUGAUUAUGUUGAUAGAUAUGUGGGUAGGCUGAAUGGGUGAAUGGAUAGAUCGAUGACUGGAUGGAGGGUGGGUGACUCUUGCGGUCGCACUAGUGUGGAAUUCUCGGGUGUCAAGG
B4: ENSMUSG00000061578.1483|Ksr2 (ssRNA)
RNA: GGGAGUUCUACAGUCCGACGAUCGCUUCGAUAUCCGCAUGCUAUAGGUGGGUGGAUGCAUAGGCAAGUAGAUGAAUGAAUAUGUGGGUAGAAGGGUGAGUGGGUGGAUGAAUGGAUGGAUAGGUUGGUAGGUUAAUGUAUUCGUGGAUGGGUGAAUGGAUGGAUGGAUAGAUAGAUGGGAAGGUGGAUGGACAGAUGGAUGGAUGGAUAGAUAGAUGGACAGGUGGUUGGUGGAUAAAUGAGUGAAUGAUUAUGUUGAUAGAUAUGUGGGUAGGCUGAAUGGGUGAAUGGAUAGAUCGAUGACCUCUUGCGGUCGCACUAGUGUGGAAUUCUCGGGUGUCAAGG
B5: ENSMUSG00000061578.1485|Ksr2 (ssRNA)
RNA: GGGAGUUCUACAGUCCGACGAUCGCUUCGAUAUCCGCAUGCUAUGCAUAGGCAAGUAGAUGAAUGAAUAUGUGGGUAGAAGGGUGAGUGGGUGGAUGAAUGGAUGGAUAGGUUGGUAGGUUAAUGUAUUCGUGGAUGGGUGAAUGGAUGGAUGGAUAGAUAGAUGGGAAGGUGGAUGGACAGAUGGAUGGAUGGAUAGAUAGAUGGACAGGUGGUUGGUGGAUAAAUGAGUGAAUGAUUAUGUUGAUAGAUAUGUGGGUAGGCUGAAUGGGUGAAUGGAUAGAUCGAUGACUGGAUGGAGGGUCUCUUGCGGUCGCACUAGUGUGGAAUUCUCGGGUGUCAAGG
B6: ENSMUSG00000061578.1482|Ksr2 (ssRNA)
RNA: GGGAGUUCUACAGUCCGACGAUCGCUUCGAUAUCCGCAUGCUAGAUGGGUAGGUGGGUGGAUGCAUAGGCAAGUAGAUGAAUGAAUAUGUGGGUAGAAGGGUGAGUGGGUGGAUGAAUGGAUGGAUAGGUUGGUAGGUUAAUGUAUUCGUGGAUGGGUGAAUGGAUGGAUGGAUAGAUAGAUGGGAAGGUGGAUGGACAGAUGGAUGGAUGGAUAGAUAGAUGGACAGGUGGUUGGUGGAUAAAUGAGUGAAUGAUUAUGUUGAUAGAUAUGUGGGUAGGCUGAAUGGGUGAAUGGAUAGAUCCUCUUGCGGUCGCACUAGUGUGGAAUUCUCGGGUGUCAAGG
B7: ENSMUSG00000061578.1481|Ksr2 (ssRNA)
RNA: GGGAGUUCUACAGUCCGACGAUCGCUUCGAUAUCCGCAUGCUAUGAAUGGAUGGGUAGGUGGGUGGAUGCAUAGGCAAGUAGAUGAAUGAAUAUGUGGGUAGAAGGGUGAGUGGGUGGAUGAAUGGAUGGAUAGGUUGGUAGGUUAAUGUAUUCGUGGAUGGGUGAAUGGAUGGAUGGAUAGAUAGAUGGGAAGGUGGAUGGACAGAUGGAUGGAUGGAUAGAUAGAUGGACAGGUGGUUGGUGGAUAAAUGAGUGAAUGAUUAUGUUGAUAGAUAUGUGGGUAGGCUGAAUGGGUGAAUGGACUCUUGCGGUCGCACUAGUGUGGAAUUCUCGGGUGUCAAGG
B8: ENSMUSG00000061578.1478|Ksr2 (ssRNA)
RNA: GGGAGUUCUACAGUCCGACGAUCGCUUCGAUAUCCGCAUGCUAGAUUUGUGAAUGAAUGGAUGAAUGGAUGGGUAGGUGGGUGGAUGCAUAGGCAAGUAGAUGAAUGAAUAUGUGGGUAGAAGGGUGAGUGGGUGGAUGAAUGGAUGGAUAGGUUGGUAGGUUAAUGUAUUCGUGGAUGGGUGAAUGGAUGGAUGGAUAGAUAGAUGGGAAGGUGGAUGGACAGAUGGAUGGAUGGAUAGAUAGAUGGACAGGUGGUUGGUGGAUAAAUGAGUGAAUGAUUAUGUUGAUAGAUAUGUGGGUAGCUCUUGCGGUCGCACUAGUGUGGAAUUCUCGGGUGUCAAGG
B9: ENSMUSG00000061578.1480|Ksr2 (ssRNA)
RNA: GGGAGUUCUACAGUCCGACGAUCGCUUCGAUAUCCGCAUGCUAAAUGGAUGAAUGGAUGGGUAGGUGGGUGGAUGCAUAGGCAAGUAGAUGAAUGAAUAUGUGGGUAGAAGGGUGAGUGGGUGGAUGAAUGGAUGGAUAGGUUGGUAGGUUAAUGUAUUCGUGGAUGGGUGAAUGGAUGGAUGGAUAGAUAGAUGGGAAGGUGGAUGGACAGAUGGAUGGAUGGAUAGAUAGAUGGACAGGUGGUUGGUGGAUAAAUGAGUGAAUGAUUAUGUUGAUAGAUAUGUGGGUAGGCUGAAUGGGUGCUCUUGCGGUCGCACUAGUGUGGAAUUCUCGGGUGUCAAGG

In the experiment the target is TDP-43 (Homo sapiens, UniProt Q13148 1-414). The experiment can be described thus: RNA Bind-n-Seq with designed 260-mer pool; 25 mM Tris-HCl, 150 mM KCl, 3 mM MgCl2, BSA (printed 500 mg/mL), 20 units/mL SUPERase IN; pH not stated; 500 nM RNA pool, 1 h, 4 C; TDP-43 5, 50, 500 nM; high values mean tight binding. As to conditions: protein: recombinant; tags: SBP (GST cleaved off with PreScission; pGEX-GST-SBP). The gist of the method: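 Duplicate measurements used two independent batches of recombinant SBP-tagged TDP-43, which was captured on streptavidin beads at 5, 50 or 500 nM. The beads were incubated with 500 nM of an in vitro-transcribed 260-nt 3′ UTR oligo pool for 1 h at 4 °C in 25 mM Tris-HCl, 150 mM KCl, 3 mM MgCl2, BSA and SUPERase IN. After washing, biotin elution, reverse transcription, PCR amplification and sequencing, binding was expressed as R: each oligo's normalized read abundance in the bound sample over its abundance in input.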
Sequence of TDP-43 (Q13148 whole entry): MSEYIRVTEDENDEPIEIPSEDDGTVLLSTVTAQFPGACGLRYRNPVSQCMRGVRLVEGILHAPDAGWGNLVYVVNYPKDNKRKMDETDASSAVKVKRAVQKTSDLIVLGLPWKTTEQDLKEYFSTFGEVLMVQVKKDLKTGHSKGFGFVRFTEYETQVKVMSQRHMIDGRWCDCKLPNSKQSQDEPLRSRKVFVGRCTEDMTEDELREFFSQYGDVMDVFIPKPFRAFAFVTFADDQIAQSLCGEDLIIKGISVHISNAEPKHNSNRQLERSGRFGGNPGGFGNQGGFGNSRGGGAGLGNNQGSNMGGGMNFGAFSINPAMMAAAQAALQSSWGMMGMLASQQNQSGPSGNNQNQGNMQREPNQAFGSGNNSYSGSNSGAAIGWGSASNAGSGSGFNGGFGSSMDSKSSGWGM
As for B1, the binding signal is 6.89 R (bound/input frequency ratio).
On to B2, for which the binding signal was 5.48 R (bound/input frequency ratio).
The result for B3 reads 5.39 R (bound/input frequency ratio).
The same measure for B4: 4.53 R (bound/input frequency ratio); for B5: 5.62 R (bound/input frequency ratio).
For the molecule B6, the binding signal was 7 R (bound/input frequency ratio).
The result for B7 reads 5.98 R (bound/input frequency ratio); that for B8, 4.77 R (bound/input frequency ratio); that for B9, 7.65 R (bound/input frequency ratio).
